We go through seven compounds from PubChem BioAssay (EPA / NIEHS).

The structures appear in SMILES notation. The source made the active and inactive calls. The calls were made as follows: active = hit-call score of the fitted dose curve at least 0.9, where 1 is the maximum; inactive = score below 0.9.

A short description of assay [1]: BSK_4H_SRB: Viability Assessment in the BioMAP Diversity Plus: 4H Assay (AID 2283027).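 Also: cells exposed to compound for 24 h before staining.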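 As to AC50: curves fitted both ways versus DMSO so AC50 may be loss or gain.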 To be noted: primary human endothelial cells (HUVEC). The method, boiled down:
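Absorbance at 560 nm of SRB-stained total protein served as the viability read-out in confluent primary human umbilical vein endothelium 24 h after chemical treatment. Curves were fitted bidirectionally against DMSO as negative control.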

Assay [2] in a line: BSK_BE3C_SRB: Viability Assessment in the BioMAP Diversity Plus: BE3C Assay (AID 2283028).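 Also: measured 24 h after chemical dosing.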 The note with it: primary human bronchial epithelial cells. The method, boiled down: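 Cytotoxicity read-out: SRB (0.1%) staining of TCA-fixed (10%) human lung bronchial epithelial cells, absorbance 560 nm, 24 h post-dosing. Curves fitted both directions relative to DMSO.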
Read-out in assay [3]: Thrombomodulin, THBD (gene 7056)
As to the kind of experiment: BSK_3C_Thrombomodulin: BioMAP Diversity Plus: 3C Assay for Thrombomodulin Biomarker Activity (AID 2283029). The note with it: primary human endothelial cells (HUVEC); actives raise or lower the signal. The method, boiled down: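 Thrombomodulin ELISA, human primary HUVEC, 24 h post-dose; data fitted in both directions relative to DMSO.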

Read-out in assay [4]: Urokinase-type plasminogen activator receptor (uPAR), PLAUR (gene 5329)
As to the kind of experiment: BSK_4H_uPAR: BioMAP Diversity Plus: 4H Assay for Urokinase-type plasminogen activator receptor (uPAR) Biomarker Activity (AID 2283030). The note with it: primary human endothelial cells (HUVEC); actives raise or lower the signal. The method, boiled down:
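uPAR level read by ELISA on HUVEC cultures (BioMAP 4H) 24 h post-dosing, analyzed for gain or loss relative to DMSO. Parallel SRB staining assessed overt cytotoxicity.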

Read-out in assay [5]: Vascular endothelial growth factor receptor 2 (Homo sapiens) (UniProt P35968)
As to the kind of experiment: BSK_4H_VEGFRII: BioMAP Diversity Plus: 4H Assay for Vascular endothelial growth factor receptor 2 (VEGFR2) Biomarker Activity (AID 2283031). The note with it: primary human endothelial cells (HUVEC); actives raise or lower the signal. The method, boiled down:
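Measured by ELISA after 24 h of compound treatment: VEGFR2 on primary human umbilical vein endothelial cells, fitted in both directions relative to DMSO. Parallel cultures received SRB staining (560 nm) for overt cytotoxicity.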

Read-out in assay [6]: Vascular cell adhesion molecule 1 (VCAM1), VCAM1 (gene 7412)
In words: BSK_4H_VCAM1: BioMAP Diversity Plus: 4H Assay for Vascular cell adhesion molecule 1 (VCAM1) Biomarker Activity (AID 2283033).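 As to outcome: cell-surface VCAM-1 protein measured by ELISA.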 The note with it: primary human endothelial cells (HUVEC); actives raise or lower the signal. The method, boiled down: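 Endpoint derived from bidirectional fitting against DMSO controls of VCAM-1 ELISA signal in umbilical vein endothelial cells sampled at 24 h following treatment.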

Read-out in assay [7]: Interferon-gamma inducible Protein 10 (IP10), CXCL10 (gene 3627)
In words: BSK_BE3C_IP10: BioMAP Diversity Plus: BE3C Assay for Interferon-gamma inducible Protein 10 (IP10) Biomarker Activity (AID 2283034). The note with it: primary human bronchial epithelial cells; actives raise or lower the signal. The method, boiled down: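 Using primary human bronchial epithelial cultures, the assay captures IP-10 by ELISA one day (24 h) after exposure. Parallel SRB staining of total protein flags overt cytotoxicity. Fits run bidirectionally relative to DMSO.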

Read-out in assay [8]: Monokine induced gamma interferon (MIG), CXCL9 (gene 4283)
In words: BSK_BE3C_MIG: BioMAP Diversity Plus: BE3C Assay for Monokine induced gamma interferon (MIG) Biomarker Activity (AID 2283035).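 As to outcome: MIG protein measured by ELISA in BE3C cultures after 24 h of dosing.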 The note with it: primary human bronchial epithelial cells; actives raise or lower the signal. The method, boiled down: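 MIG level was determined by ELISA after 24 h chemical treatment of primary human bronchial epithelial cells. Values were fitted bidirectionally with DMSO as the negative control and activity baseline.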

Read-out in assay [9]: Transforming growth factor beta 1 (TGFb1), TGFB1 (gene 7040)
In words: BSK_BE3C_TGFb1: BioMAP Diversity Plus: BE3C Assay for Transforming growth factor beta 1 (TGFb1) Biomarker Activity (AID 2283036;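 as to outcome: TGF-b1 protein level measured by ELISA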). The note with it: primary human bronchial epithelial cells; actives raise or lower the signal. The gist of the method:
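In this human primary bronchial epithelial system, an ELISA quantified TGF-b1 one day after dosing. Endpoint changes in either direction were fitted relative to DMSO.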

Read-out in assay [10]: Plasminogen activator inhibitor-1 (PAI1), SERPINE1 (gene 5054)
As to the kind of experiment: BSK_BE3C_PAI1: BioMAP Diversity Plus: BE3C Assay for Plasminogen activator inhibitor-1 (PAI1) Biomarker Activity (AID 2283037). The note with it: primary human bronchial epithelial cells; actives raise or lower the signal. The method, boiled down: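 PAI-1 biomarker levels in treated human bronchial epithelial cells are determined by ELISA at 24 h. Both increases and decreases relative to DMSO are fitted.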

Read-out in assay [11]: urokinase plasminogen activator (uPA), PLAU (gene 5328)
In words: BSK_BE3C_uPA: BioMAP Diversity Plus: BE3C Assay for urokinase plasminogen activator (uPA) Biomarker Activity (AID 2283038).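 As to outcome: uPA protein level quantified by ELISA in cell cultures; uPA read one day after compound addition.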 To be noted: primary human bronchial epithelial cells; actives raise or lower the signal. The gist of the method:
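ELISA for uPA on human primary bronchial epithelial cultures 24 h post-treatment, gain or loss against DMSO. Parallel SRB staining (0.1% after 10% TCA fixation, 560 nm) assessed overt cytotoxicity.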

Read-out in assay [12]: Urokinase-type plasminogen activator receptor (uPAR), PLAUR (gene 5329)
In words: BSK_BE3C_uPAR: BioMAP Diversity Plus: BE3C Assay for Urokinase-type plasminogen activator receptor (uPAR) Biomarker Activity (AID 2283039).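 As to outcome: uPAR protein level measured by ELISA on the cells; cells exposed to compound for one day before measurement.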 The note with it: primary human bronchial epithelial cells; actives raise or lower the signal. The gist of the method: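 A uPAR ELISA serves as the readout, taken 24 h after treating primary human bronchial epithelial cells. Responses in either direction are fitted against DMSO, which defines baseline activity.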

Read-out in assay [13]: Interleukin-6 (IL6), IL6 (gene 3569)
As to the kind of experiment: BSK_CASM3C_IL6: BioMAP Diversity Plus: CASM3C Assay for Interleukin-6 (IL6) Biomarker Activity for (AID 2283040). To be noted: primary human coronary artery smooth muscle cells; actives raise or lower the signal.

Read-out in assay [14]: Tissue plasminogen activator (tPA), PLAT (gene 5327)
In words: BSK_BE3C_tPA: BioMAP Diversity Plus: BE3C Assay for Tissue plasminogen activator (tPA) Biomarker Activity (AID 2283041).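 As to outcome: tPA level quantified by ELISA one day after compound addition.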 The note with it: primary human bronchial epithelial cells; actives raise or lower the signal. The method, boiled down: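 Bidirectional curve fitting relative to DMSO defined activity, with tPA detected by ELISA in chemically treated human bronchial epithelial primary cells at 24 hours.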

Read-out in assay [15]: Interleukin-8 (IL8), CXCL8 (gene 3576)
In words: BSK_CASM3C_IL8: BioMAP Diversity Plus: CASM3C Assay for Interleukin-8 (IL8) Biomarker Activity (AID 2283042).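 Also: IL-8 protein level quantified by ELISA.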 To be noted: primary human coronary artery smooth muscle cells; actives raise or lower the signal.

Read-out in assay [16]: Human Leukocyte Antigen - DR isotype (HLADR), HLA-DRA (gene 3122)
In words: BSK_CASM3C_HLADR: BioMAP Diversity Plus: CASM3C Assay for Human Leukocyte Antigen - DR isotype (HLADR) Biomarker Activity (AID 2283043).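 Also: cell-surface HLA-DR protein level quantified by ELISA.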 To be noted: primary human coronary artery smooth muscle cells; actives raise or lower the signal.

Read-out in assay [17]: Macrophage colony-stimulating factor (MCSF), CSF1 (gene 1435)
In words: BSK_CASM3C_MCSF: BioMAP Diversity Plus: CASM3C Assay for Macrophage colony-stimulating factor (MCSF) Biomarker Activity (AID 2283044).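 Also: M-CSF protein amount quantified by ELISA after 24 h exposure.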 To be noted: primary human coronary artery smooth muscle cells; actives raise or lower the signal.

Read-out in assay [18]: Low-density lipoprotein receptor (LDLR), LDLR (gene 3949)
In words: BSK_CASM3C_LDLR: BioMAP Diversity Plus: CASM3C Assay for Low-density lipoprotein receptor (LDLR) Biomarker Activity (AID 2283045).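 Also: LDLR protein level on the cell surface quantified by ELISA.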 To be noted: primary human coronary artery smooth muscle cells; actives raise or lower the signal.

Read-out in assay [19]: Monocyte Chemoattractant Protein-1 (MCP1), CCL2 (gene 6347)
In words: BSK_CASM3C_MCP1: BioMAP Diversity Plus: CASM3C Assay for Monocyte Chemoattractant Protein-1 (MCP1) Biomarker Activity (AID 2283046).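 Also: MCP-1 level quantified by ELISA 24 h after dosing.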 The note with it: primary human coronary artery smooth muscle cells; actives raise or lower the signal.

Read-out in assay [20]: Human Leukocyte Antigen - DR isotype (HLADR), HLA-DRA (gene 3122)
As to the kind of experiment: BSK_BE3C_HLADR: BioMAP Diversity Plus: BE3C Assay for Human Leukocyte Antigen - DR isotype (HLADR) Biomarker Activity (AID 2283032). To be noted: primary human bronchial epithelial cells; actives raise or lower the signal. The gist of the method: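 Signal came from an ELISA for HLA-DR in human bronchial epithelial primary cells harvested 24 h after treatment; gain- and loss-of-signal fitting used DMSO controls as reference.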

Regarding `C=CCc1ccc(OC)c(OC)c1`, the outcome in assay [1], in assay [2], in assay [3], in assay [4], in assay [5] and in [6] was inactive. For the same compound, the result in assay [7], in assay [8], in assay [9], in [10], in assay [11] and in assay [12] was inactive. Further, the result in assay [13], in assay [14], in assay [15], in [16], in [17] and in [18] was inactive. For the same compound, in assay [19], the result was inactive.
A word on the AC50: it is the concentration giving half of the maximal activity seen. Regarding `CC(=O)[C@@]1(O)CC[C@H]2[C@@H]3CCC4=CC(=O)CC[C@]4(C)[C@H]3CC[C@@]21C`, the outcome in assay [1], in assay [3], in [5], in [20], in [6] and in assay [7] was inactive. Besides, the result in assay [8], in assay [9], in assay [10], in [11], in [12] and in assay [14] was inactive. For the same compound, the outcome in assay [15], in assay [16], in assay [17], in assay [18] and in assay [19] was inactive. Moreover, the AC50 is 26.6 µM (active) in [4] and 29.5 µM (active) in assay [13].
On to `COC(=O)[C@H]1[C@H]2C[C@@H]3c4[nH]c5cc(OC)ccc5c4CCN3C[C@H]2C[C@@H](OC(=O)c2cc(OC)c(OC)c(OC)c2)[C@@H]1OC`, for which the AC50 is 22.5 µM (active) in assay [1], 8.36 µM (active) in [6] and 8.87 µM (active) in [18]. Also, the outcome in assay [2], in [3], in assay [5], in assay [20], in assay [8] and in assay [10] was inactive. Besides, the outcome in [12], in assay [13], in assay [14], in [15], in assay [16] and in assay [17] was inactive. Also, in [19], the result was inactive.
In the case of `c1ccc2occc2c1`, the outcome in [1], in [2], in assay [3], in [4], in assay [5] and in [6] was inactive. Also, the outcome in [7], in assay [8], in assay [9], in assay [10], in assay [11] and in assay [12] was inactive. Besides, the result in [13], in assay [14], in assay [15], in [16], in assay [17] and in [18] was inactive. The outcome in assay [19] was inactive.
For `CC(=O)O[C@]1(C(C)=O)CC[C@H]2[C@@H]3C=C(Cl)C4=CC(=O)[C@@H]5C[C@@H]5[C@]4(C)[C@H]3CC[C@@]21C`, the result in assay [1], in assay [2], in assay [3], in assay [5], in assay [6] and in assay [13] was inactive. Also, the outcome in assay [15], in assay [16], in assay [17], in assay [18] and in assay [19] was inactive. Besides, the AC50 is 14.7 µM (active) in [4]; 33.4 µM (active) in assay [7]; 31 µM (active) in assay [8]; 31.5 µM (active) in assay [9]; 20 µM (active) in assay [10]; 38.2 µM (active) in [11]. For the same compound, the AC50 is 32.4 µM (active) in assay [12] and 34.9 µM (active) in [14].
For `CC1(C)C(=O)NC(=O)N1CO`, the result in [1], in [2], in [3], in assay [4], in assay [5] and in assay [6] was inactive. Besides, the result in [7], in assay [8], in assay [9], in [10], in assay [11] and in assay [12] was inactive. Also, the outcome in assay [13], in assay [14], in [15], in assay [16], in assay [17] and in [18] was inactive. In addition, the outcome in assay [19] was inactive.
In the case of `CCCCCCC(C=O)=Cc1ccccc1`, the AC50 in assay [1] is 31.8 µM (active); in assay [6], 33.5 µM (active). Besides, the result in [2], in [3], in assay [4], in assay [5], in [7] and in assay [8] was inactive. The result in [9], in assay [10], in [11], in assay [12], in assay [13] and in [14] was inactive. In addition, the outcome in assay [15], in assay [16], in [17], in [18] and in assay [19] was inactive.
